Experiment [1] is described as follows: BET inhibitor-based combinations targeting novel dependencies in MECOM-rearranged (r) AML: MV-4-11 cell line (AID 2202233). Further: potency means the concentration at half of the fitted maximal effect; nearly all actives have a fitted effect of over 45% in size. The method, boiled down: (§1)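 Activity is given as area under the curve and as Z-AUC, mean-centred within each cell line. It comes from 11-point dose curves normalized to DMSO and empty wells. CellTiter-Glo luminescence was read after 48 hr drug exposure of 500 cells/well.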

Experiment [2] in a line: BET inhibitor-based combinations targeting novel dependencies in MECOM-rearranged (r) AML: UCSD-AML1 cell line (AID 2202235). Further: nearly all actives have a fitted effect of over 40% in size. Further: potency means the concentration at half of the fitted maximal effect. The procedure, abridged:
as §1

A short description of experiment [3]: BET inhibitor-based combinations targeting novel dependencies in MECOM-rearranged (r) AML: AML-194 cell line (AID 2202237; further: nearly all actives have a fitted effect of over 40% in size; further: potency means the concentration at half of the fitted maximal effect). The procedure, abridged: (§2)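 Cells were plated at 500 per well and exposed to an 11-point dose series of each drug for 48 hr. Viability was measured by CellTiter-Glo luminescence, normalized to DMSO and empty-well controls, and summarized as AUC and per-cell-line Z-AUC.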

Experiment [4] can be described thus: BET inhibitor-based combinations targeting novel dependencies in MECOM-rearranged (r) AML: OCI-AML3 cell line (AID 2202232). Further: nearly all actives have a fitted effect of over 35% in size. Further: potency means the concentration at half of the fitted maximal effect. Conditions: Potency: OCI-AML3 viability. The method, boiled down:
as §2

Experiment [5] in a line: BET inhibitor-based combinations targeting novel dependencies in MECOM-rearranged (r) AML: HNT-34 cell line (AID 2202234).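 Further: plate controls were vehicle wells for no effect and cell-free wells for full effect; nearly all actives have a fitted effect of over 35% in size.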 The method, boiled down: as §1
Experiment [6] is described as follows: BET inhibitor-based combinations targeting novel dependencies in MECOM-rearranged (r) AML: AML-191 cell line (AID 2202236; further: nearly all actives have a fitted effect of over 35% in size; further: potency means the concentration at half of the fitted maximal effect). The procedure, abridged:
as §2

The nature of experiment [7]: BET inhibitor-based combinations targeting novel dependencies in MECOM-rearranged (r) AML: SET-2 cell line (AID 2202231). Further: nearly all actives have a fitted effect of over 35% in size. Further: potency means the concentration at half of the fitted maximal effect.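 On viability: plate controls were DMSO treated cells for no effect and wells without cells for full effect.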 The settings on record: SET-2 AML cells viability, CellTiter-Glo luminescence, 48 h; viability: active compounds read low, concentration not given here. The procedure, abridged:
as §2
On the technique in general: ATP-based viability assays read luminescence as a measure of living cells.

As usually defined, the viability is a read-out of living cells in per cent, often relative to untreated cells.

Structures are written as SMILES. Inconclusive results are not listed. A number with no mark means an inactive call. Activity calls are given as the source filed them. The call rests on the fitted dose curve; in most records, active means well fitted curve in the direction sought with a large enough effect; inconclusive means small, poorly fitted or top-dose-only effect, or another doubt; inactive means no such curve, though single readings can be large; an effect the other way counts as inactive or inconclusive.

Turning to `C/C=C(\C)C(=O)N[C@@H](c1ccccc1)[C@@H](O)C(=O)O[C@H]1C[C@@]2(O)[C@@H](OC(=O)c3ccccc3)[C@@H]3[C@]4(OC(C)=O)CO[C@@H]4C[C@H](O)[C@@]3(C)C(=O)[C@H](OC(C)=O)C(=C1C)C2(C)C`, the Potency in experiment [1] was 0.0263 µM (active); in experiment [2] it was 0.0166 µM (active); in experiment [3] it was 0.0742 µM (active).

For the compound `CC(N[C@H]1C[C@@H]1c1ccccc1)c1ccc2c(c1)OCCO2` (stereo partly drawn), the Potency entry in experiment [4], in experiment [5] and in experiment [6] was “inactive” in each case. Moreover, the Potency in experiment [2] was 1.05 µM (active).

Turning to `C#CCN(C)[C@H](C)Cc1ccccc1`, the viability in experiment [7] was 96.9%. Also, the Potency result in experiment [5], in experiment [2] and in experiment [6] was “inactive” throughout.

In the case of `O=C(CBr)N1CC([N+](=O)[O-])([N+](=O)[O-])C1`, the Potency in experiment [4] and in experiment [1] was 34 µM (active) in each case.

In the case of `N#CC(O[C@@H]1O[C@H](CO[C@@H]2O[C@H](CO)[C@@H](O)[C@H](O)[C@H]2O)[C@@H](O)[C@H](O)[C@H]1O)c1ccccc1` (stereo partly drawn), the Potency entry in experiment [4] and in experiment [3] was “inactive” each time.

`CO/C1=C/C(C)=C\[C@@H](C)[C@@H](O)[C@@H](C)C/C(C)=C\C=C/[C@H](OC)[C@@H]([C@@H](C)[C@@H](O)[C@H](C)[C@@]2(O)C[C@@H](O)[C@H](C)[C@@H](C(C)C)O2)OC1=O`: the Potency was 0.124 µM (active) in experiment [4] and 0.0986 µM (active) in experiment [1]. Further, in experiment [2], the Potency result is “inactive”.

Take `C#CC1(O)CCC2C3CCC4=CC(=O)CCC4(C)C3CCC21C` (stereo not drawn): the viability in experiment [7] is 107%. Moreover, in experiment [3], the Potency result was “inactive”.

Take `Cn1c(COP(=O)(NCCBr)NCCBr)cnc1[N+](=O)[O-]`: the viability in experiment [7] is 123%. In addition, the Potency result in experiment [5], in experiment [2], in experiment [6] and in experiment [3] was “inactive” throughout.

For `C/C(=C\c1csc(C)n1)[C@@H]1C[C@@H]2O[C@]2(C)CCC[C@H](C)[C@H](O)[C@@H](C)C(=O)C(C)(C)[C@@H](O)CC(=O)O1`, the Potency in experiment [7] was 0.0186 µM (active); in experiment [1], 0.0093 µM (active); in experiment [2], 0.0059 µM (active); in experiment [6], 0.0105 µM (active).

Take `C[C@@H]1CC[C@@]2(OC1)O[C@H]1C[C@H]3[C@@H]4CC=C5C[C@@H](O[C@@H]6O[C@H](CO)[C@@H](O[C@@H]7O[C@@H](C)[C@H](O)[C@@H](O)[C@H]7O)[C@H](O)[C@H]6O[C@@H]6O[C@@H](C)[C@H](O)[C@@H](O)[C@H]6O)CC[C@]5(C)[C@H]4CC[C@]3(C)[C@H]1[C@@H]2C`: the Potency was 8.33 µM (active) in experiment [7], 5.9 µM (active) in experiment [1], 5.25 µM (active) in experiment [6] and 8.33 µM (active) in experiment [3].

For the origin of these results see PubChem BioAssay (NCATS).
